Source: the supplement of paper PMC11732987, “Enantioselective OTUD7B fragment discovery through chemoproteomics screening and high-throughput optimisation” (Communications Chemistry, 2025)

Columns and labels:
Assay in all cases: log2 ratio of Biotin-Ahx-Ub-VS probe labelling (fragment/DMSO); higher = less target engagement (more negative = stronger competition), active = hit call of the paper (q ≤ 0.05, log2 ratio ≤ -1)
Details in all cases: compound concentration: 200 uM; treatment time: 3 h
OTUD6B = target: T1, OTUD6B (UniProt Q8N6M0)
T1 sequence (whole entry): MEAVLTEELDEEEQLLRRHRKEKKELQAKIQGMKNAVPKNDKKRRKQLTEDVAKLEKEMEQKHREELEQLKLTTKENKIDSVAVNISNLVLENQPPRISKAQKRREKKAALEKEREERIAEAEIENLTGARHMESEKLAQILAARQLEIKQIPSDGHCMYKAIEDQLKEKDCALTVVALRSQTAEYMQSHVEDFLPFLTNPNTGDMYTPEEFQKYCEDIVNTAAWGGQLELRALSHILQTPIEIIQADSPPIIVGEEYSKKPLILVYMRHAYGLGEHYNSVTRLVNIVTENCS
How it was run: (§1)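 Average log2 ratios of fragment over vehicle were obtained by unpaired t-test from global-median-normalised Spectronaut label-free quantities. Proteins with ≥2 unique peptides were included. HEK293T lysate (495 µg per sample) was treated in triplicate with fragment at 200 µM or vehicle for 3 h, then with Biotin-Ahx-Ub-VS at 0.5 µM final for 1 h, and labelled DUBs were NeutrAvidin-enriched and run by diaPASEF LC-MS/MS.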

OTUD7B = target: T2, OTUD7B (UniProt Q6GQQ9)
T2 sequence (whole entry): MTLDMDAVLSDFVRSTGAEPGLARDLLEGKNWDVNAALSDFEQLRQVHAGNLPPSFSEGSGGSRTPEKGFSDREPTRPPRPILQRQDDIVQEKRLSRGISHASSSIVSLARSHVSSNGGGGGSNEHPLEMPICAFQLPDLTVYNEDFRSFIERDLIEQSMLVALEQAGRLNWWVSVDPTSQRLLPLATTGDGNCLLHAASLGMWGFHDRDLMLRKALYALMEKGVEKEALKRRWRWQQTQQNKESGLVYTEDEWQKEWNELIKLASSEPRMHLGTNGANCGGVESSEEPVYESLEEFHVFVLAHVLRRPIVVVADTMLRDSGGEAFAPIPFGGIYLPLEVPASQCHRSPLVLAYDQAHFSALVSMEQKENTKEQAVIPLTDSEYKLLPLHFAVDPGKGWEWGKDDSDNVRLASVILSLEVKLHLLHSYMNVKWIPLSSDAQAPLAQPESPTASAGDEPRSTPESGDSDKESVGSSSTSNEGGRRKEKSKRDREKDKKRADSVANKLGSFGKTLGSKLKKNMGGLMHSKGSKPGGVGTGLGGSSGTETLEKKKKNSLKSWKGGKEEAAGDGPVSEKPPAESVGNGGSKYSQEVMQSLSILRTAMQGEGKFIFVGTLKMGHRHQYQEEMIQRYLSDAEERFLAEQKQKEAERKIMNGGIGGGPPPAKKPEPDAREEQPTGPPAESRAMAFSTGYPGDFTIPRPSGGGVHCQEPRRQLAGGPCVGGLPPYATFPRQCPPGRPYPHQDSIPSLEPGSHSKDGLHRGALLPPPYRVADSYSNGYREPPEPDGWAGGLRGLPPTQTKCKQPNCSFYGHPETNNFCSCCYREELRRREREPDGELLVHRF
How it was run: as §1

PRPF8 = PRPF8 (UniProt Q6P2Q9)
How it was run: as §1

PSMD7 = target: T3, PSMD7 (UniProt P51665)
T3 sequence (whole entry): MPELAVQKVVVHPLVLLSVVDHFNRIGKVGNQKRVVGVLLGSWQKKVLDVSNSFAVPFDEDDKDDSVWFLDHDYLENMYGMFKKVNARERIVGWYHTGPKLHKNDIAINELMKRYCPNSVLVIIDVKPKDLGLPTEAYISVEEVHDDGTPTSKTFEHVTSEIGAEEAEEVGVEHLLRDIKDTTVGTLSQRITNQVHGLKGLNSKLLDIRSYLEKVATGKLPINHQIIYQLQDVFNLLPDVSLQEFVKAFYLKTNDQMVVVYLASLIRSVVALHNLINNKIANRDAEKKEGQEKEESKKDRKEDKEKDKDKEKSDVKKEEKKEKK
How it was run: as §1

UCHL1 = UCHL1 (UniProt P09936)
How it was run: as §1

UCHL3 = target: T4, UCHL3 (UniProt P15374)
T4 sequence (whole entry): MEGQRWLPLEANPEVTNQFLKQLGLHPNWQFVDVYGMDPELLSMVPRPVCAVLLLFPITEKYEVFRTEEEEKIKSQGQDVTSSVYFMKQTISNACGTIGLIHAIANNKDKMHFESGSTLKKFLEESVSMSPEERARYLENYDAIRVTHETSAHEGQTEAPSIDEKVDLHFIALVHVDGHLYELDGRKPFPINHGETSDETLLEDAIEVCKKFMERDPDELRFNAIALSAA
How it was run: as §1

UCHL5 = target: T5, UCHL5 (UniProt Q9Y5K5)
T5 sequence (whole entry): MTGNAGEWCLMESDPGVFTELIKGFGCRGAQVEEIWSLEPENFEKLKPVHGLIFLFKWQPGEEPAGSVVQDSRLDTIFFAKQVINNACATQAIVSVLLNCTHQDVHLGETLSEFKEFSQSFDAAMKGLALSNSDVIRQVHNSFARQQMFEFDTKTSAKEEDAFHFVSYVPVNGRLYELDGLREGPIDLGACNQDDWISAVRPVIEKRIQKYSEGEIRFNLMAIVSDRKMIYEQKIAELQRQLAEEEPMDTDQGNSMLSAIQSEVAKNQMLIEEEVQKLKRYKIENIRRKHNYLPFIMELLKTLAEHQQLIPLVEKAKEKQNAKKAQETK
How it was run: as §1

USP10 = USP10 (UniProt Q14694)
How it was run: as §1

USP15 = target: T6, USP15 (UniProt Q9Y4E8)
T6 sequence (whole entry): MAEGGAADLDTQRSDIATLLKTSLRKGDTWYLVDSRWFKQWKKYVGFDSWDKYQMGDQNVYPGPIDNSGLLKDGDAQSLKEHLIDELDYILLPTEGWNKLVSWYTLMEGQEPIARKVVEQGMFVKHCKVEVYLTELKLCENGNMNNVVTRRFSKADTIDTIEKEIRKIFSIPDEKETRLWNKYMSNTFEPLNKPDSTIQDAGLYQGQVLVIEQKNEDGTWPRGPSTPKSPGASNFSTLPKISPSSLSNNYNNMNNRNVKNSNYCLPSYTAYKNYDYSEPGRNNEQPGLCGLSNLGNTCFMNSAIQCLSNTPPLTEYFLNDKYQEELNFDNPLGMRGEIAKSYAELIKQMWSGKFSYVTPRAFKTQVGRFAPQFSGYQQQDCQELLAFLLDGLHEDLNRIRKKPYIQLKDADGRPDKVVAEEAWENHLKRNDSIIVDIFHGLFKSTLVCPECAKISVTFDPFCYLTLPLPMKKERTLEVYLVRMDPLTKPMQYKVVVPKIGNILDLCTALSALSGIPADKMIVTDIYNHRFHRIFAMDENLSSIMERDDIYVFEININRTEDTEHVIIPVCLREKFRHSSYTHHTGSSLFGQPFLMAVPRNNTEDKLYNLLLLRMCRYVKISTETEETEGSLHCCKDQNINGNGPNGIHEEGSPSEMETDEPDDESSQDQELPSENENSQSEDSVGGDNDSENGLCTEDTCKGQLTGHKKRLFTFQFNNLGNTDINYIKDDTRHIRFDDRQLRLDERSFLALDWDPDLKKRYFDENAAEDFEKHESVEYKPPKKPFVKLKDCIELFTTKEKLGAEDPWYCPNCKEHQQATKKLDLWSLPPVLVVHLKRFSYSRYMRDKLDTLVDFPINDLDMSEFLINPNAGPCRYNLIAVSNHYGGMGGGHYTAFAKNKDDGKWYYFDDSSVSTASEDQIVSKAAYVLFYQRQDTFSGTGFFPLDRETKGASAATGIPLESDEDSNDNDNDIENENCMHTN
How it was run: as §1

USP16 = USP16 (UniProt Q9Y5T5)
How it was run: as §1

Measured: log2 ratio of Biotin-Ahx-Ub-VS probe labelling

Sequence of USP16 (Q9Y5T5 whole entry, looked up): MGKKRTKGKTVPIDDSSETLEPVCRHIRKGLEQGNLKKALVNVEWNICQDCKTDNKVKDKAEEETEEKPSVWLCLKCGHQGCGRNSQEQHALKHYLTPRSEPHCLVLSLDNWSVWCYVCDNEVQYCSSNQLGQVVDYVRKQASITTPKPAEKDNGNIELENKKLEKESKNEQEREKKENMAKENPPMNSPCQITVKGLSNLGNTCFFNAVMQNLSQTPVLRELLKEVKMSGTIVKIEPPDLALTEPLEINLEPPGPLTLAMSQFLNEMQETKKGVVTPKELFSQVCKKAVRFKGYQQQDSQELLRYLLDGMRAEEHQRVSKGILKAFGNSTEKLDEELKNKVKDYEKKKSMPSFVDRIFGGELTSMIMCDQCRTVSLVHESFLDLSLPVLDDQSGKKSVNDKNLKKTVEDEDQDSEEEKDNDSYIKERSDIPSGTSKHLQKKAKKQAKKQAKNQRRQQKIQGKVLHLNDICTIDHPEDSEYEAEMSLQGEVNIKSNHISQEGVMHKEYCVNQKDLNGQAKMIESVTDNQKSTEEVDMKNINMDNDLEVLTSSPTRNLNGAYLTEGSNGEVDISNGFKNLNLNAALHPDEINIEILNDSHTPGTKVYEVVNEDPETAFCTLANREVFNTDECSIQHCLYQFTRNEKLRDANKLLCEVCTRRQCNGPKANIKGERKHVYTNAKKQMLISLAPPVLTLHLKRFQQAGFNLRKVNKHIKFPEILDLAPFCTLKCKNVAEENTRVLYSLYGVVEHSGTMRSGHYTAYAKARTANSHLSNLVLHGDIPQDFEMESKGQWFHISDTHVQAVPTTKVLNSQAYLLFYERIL
Sequence of USP10 (Q14694 whole entry): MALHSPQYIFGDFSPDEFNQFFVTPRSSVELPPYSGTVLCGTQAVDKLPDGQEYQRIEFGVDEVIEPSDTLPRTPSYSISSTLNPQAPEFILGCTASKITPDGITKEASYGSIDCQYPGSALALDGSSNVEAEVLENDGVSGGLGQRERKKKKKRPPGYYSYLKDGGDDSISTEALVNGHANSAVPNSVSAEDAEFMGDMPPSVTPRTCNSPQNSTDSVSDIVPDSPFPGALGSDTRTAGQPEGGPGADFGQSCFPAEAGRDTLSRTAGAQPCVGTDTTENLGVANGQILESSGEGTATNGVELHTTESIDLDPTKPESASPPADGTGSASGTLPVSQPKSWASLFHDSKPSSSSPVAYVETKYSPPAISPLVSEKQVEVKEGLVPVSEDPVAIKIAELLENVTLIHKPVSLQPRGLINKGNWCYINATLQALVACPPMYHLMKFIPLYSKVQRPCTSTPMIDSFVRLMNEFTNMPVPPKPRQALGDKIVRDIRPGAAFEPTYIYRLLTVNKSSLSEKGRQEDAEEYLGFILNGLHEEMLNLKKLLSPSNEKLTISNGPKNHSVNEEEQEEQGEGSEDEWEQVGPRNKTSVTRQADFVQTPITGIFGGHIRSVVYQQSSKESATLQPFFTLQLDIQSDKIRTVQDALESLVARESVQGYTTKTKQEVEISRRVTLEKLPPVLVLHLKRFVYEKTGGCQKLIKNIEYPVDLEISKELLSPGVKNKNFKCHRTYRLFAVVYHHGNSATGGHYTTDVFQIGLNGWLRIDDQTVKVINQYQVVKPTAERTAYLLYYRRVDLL
Sequence of UCHL1 (P09936 whole entry, looked up): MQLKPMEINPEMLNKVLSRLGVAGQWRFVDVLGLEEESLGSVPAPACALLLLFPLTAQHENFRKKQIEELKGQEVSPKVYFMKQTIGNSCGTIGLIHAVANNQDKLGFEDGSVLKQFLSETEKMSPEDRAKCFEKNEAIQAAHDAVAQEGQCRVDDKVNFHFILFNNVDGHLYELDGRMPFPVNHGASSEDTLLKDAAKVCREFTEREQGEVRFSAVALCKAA

O=C(CCl)N1CCc2ccccc2C(O)C1 (stereo not given)
active: OTUD7B -1.21 | UCHL1 -1.58
inactive: OTUD6B -0.357 | PRPF8 0.137 | PSMD7 -0.212 | UCHL3 -0.197 | UCHL5 -0.317 | USP10 -0.14 | USP15 -0.392 | USP16 0.132
